Test results published in PubChem BioAssay (NCI).
Compounds without any hit were thinned out: in the full panel of roughly 83,000, 20% have a hit.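 Percent growth is the endpoint: 0 to 100 indicates growth inhibition (40 means 60% inhibition), 0 means no net growth, and negative values indicate cell death.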 A number with no mark means an inactive call. Activity calls are given as the source filed them. Rule for the calls: active = growth percent below 10; inactive = the rest.

Assays:
Experiment in all cases: NCI-60 one-dose screen, 48 h (100 = growth as untreated, 0 = no growth, -100 = all killed)
Conditions in all cases: 10 µM unless noted
[1] = system: SK-MEL-2 melanoma
[2] = system: EKVX NSCLC
[3] = system: SN12C renal
[4] = system: UO-31 renal
[5] = system: TK-10 renal
[6] = system: ACHN renal
[7] = system: CAKI-1 renal
[8] = system: A498 renal
[9] = system: CCRF-CEM leukemia
[10] = system: MOLT-4 leukemia
[11] = system: SR leukemia
[12] = system: RPMI-8226 leukemia
[13] = system: OVCAR-8 ovarian
[14] = system: OVCAR-5 ovarian
[15] = system: SK-OV-3 ovarian
[16] = system: IGROV1 ovarian
[17] = system: OVCAR-3 ovarian
[18] = system: HS 578T breast
[19] = system: NCI/ADR-RES ovarian

Structure (SMILES)	growth [1]	growth [2]	growth [3]	growth [4]	growth [5]	growth [6]	growth [7]	growth [8]	growth [9]	growth [10]	growth [11]	growth [12]	growth [13]	growth [14]	growth [15]	growth [16]	growth [17]	growth [18]	growth [19]
CCCCC(CC)COC(=O)C[N+](C)(C)CCOC(c1ccccc1)c1ccccc1 (centres undefined)	-26.9% (active)	57.9%	43.2%	95.6%	53.7%	101%	97.4%	101%	20.4%	40.7%	-30.2% (active)	-61% (active)	48.8%	75.6%	59%	-0.732% (active)	19.2%	69.7%	99.1%
CC(=O)OC[C@]12CC[C@@H](C(=O)CBr)[C@@H]1[C@H]1CC[C@@H]3[C@@]4(C)CCCNC(C)(C)[C@@H]4CC[C@@]3(C)[C@]1(C)CC2	-80.8% [100 µM] (active)	-81% [100 µM] (active)	-37.8% [100 µM] (active)	-99.3% [100 µM] (active)	-92.4% [100 µM] (active)	-90.1% [100 µM] (active)	-96.1% [100 µM] (active)	-84.5% [100 µM] (active)	-32.5% [100 µM] (active)	-23.2% [100 µM] (active)	14.7% [100 µM]	-36.1% [100 µM] (active)	-26.1% [100 µM] (active)	-74.4% [100 µM] (active)	-86.8% [100 µM] (active)	-61.3% [100 µM] (active)	-85.3% [100 µM] (active)	-22.7% [100 µM] (active)	-38.8% [100 µM] (active)
O=c1cc(-c2ccccc2)oc2cc(OCc3cn(Cc4ccc(F)cc4)nn3)cc(O)c12	-39.8% [100 µM] (active)	60.1% [100 µM]	58.1% [100 µM]	67% [100 µM]	0.593% [100 µM] (active)	5.21% [100 µM] (active)	58.7% [100 µM]	63.1% [100 µM]	109% [100 µM]	95.5% [100 µM]	96.8% [100 µM]	93.7% [100 µM]	20.4% [100 µM]	83.7% [100 µM]	20.6% [100 µM]	31.2% [100 µM]	61.7% [100 µM]	9.08% [100 µM] (active)	43.2% [100 µM]
COC(=O)[C@]1(C)CC[C@]2(C)CC[C@]3(C)C(=CC(=O)[C@@H]4[C@@]5(C)CCC(=O)NC(C)(C)[C@@H]5CC[C@]43C)[C@@H]2C1	-83.2% [100 µM] (active)	-45.1% [100 µM] (active)	-81.1% [100 µM] (active)	-93.3% [100 µM] (active)	-26.3% [100 µM] (active)	-39.8% [100 µM] (active)	-20% [100 µM] (active)	-91.4% [100 µM] (active)	-25.4% [100 µM] (active)	-20.7% [100 µM] (active)	32.7% [100 µM]	-44.5% [100 µM] (active)	-39.8% [100 µM] (active)	-60.8% [100 µM] (active)	-16.8% [100 µM] (active)	-55.5% [100 µM] (active)	-70.4% [100 µM] (active)	-30.4% [100 µM] (active)	-71.9% [100 µM] (active)
CCOC(=O)c1cc(C(=O)c2ccc(OC)c(OC)c2)n2ccc(-c3ccccn3)cc12	70.9%	92.2%	60.6%	76.3%	55.4%	30%	78.7%	42.1%	111%	124%	75.8%	72.9%	37%	84%	6.14% (active)	54.7%	78.5%	64.2%	65.6%
COC(=O)c1cc(O)c2c(c1C(=O)OC)C[C@H]1[C@@H]3CC=C4C[C@@H](O)CC[C@]4(C)[C@H]3CC[C@]21C	78.7%	55%	71.3%	39.9%	55%	39.9%	26.2%	49.8%	37.8%	35.6%	31.5%	16.6%	63.9%	61.4%	83.7%	72.8%	33.2%	31.5%	44.2%
N#C/C(C(=O)c1ccccc1)=C1/C(=O)Nc2ccc(F)cc21	108%	94.2%	98%	74%	122%	92.6%	86.3%	81.1%	116%	104%	118%	104%	101%	106%	84.5%	97.4%	106%	98.6%	97.5%
C=C(C)[C@@H]1CC[C@]2(C(=O)NCCNCCNCCN)CC[C@]3(C)[C@H](CC[C@@H]4[C@@]5(C)CC[C@H](O)C(C)(C)[C@@H]5CC[C@]43C)[C@@H]12	-65.4% [100 µM] (active)	-11.4% [100 µM] (active)	-53.7% [100 µM] (active)	-100% [100 µM] (active)	-67.3% [100 µM] (active)	-100% [100 µM] (active)	-93.6% [100 µM] (active)	-32.6% [100 µM] (active)	5.18% [100 µM] (active)	1.18% [100 µM] (active)	-4.72% [100 µM] (active)	-8.15% [100 µM] (active)	-12.9% [100 µM] (active)	-83.4% [100 µM] (active)	-14.2% [100 µM] (active)	-81.4% [100 µM] (active)	-66% [100 µM] (active)	-23.3% [100 µM] (active)	-13.1% [100 µM] (active)
C[C@H]1[C@H](C)CC[C@]2(COC(=O)CCC(=O)O)CC[C@]3(C)C(=CC[C@@H]4[C@@]5(C)CCCNC(C)(C)[C@@H]5CC[C@]43C)[C@H]12	55.6% [100 µM]	71.5% [100 µM]	65% [100 µM]	65.4% [100 µM]	81.3% [100 µM]	60.2% [100 µM]	54.1% [100 µM]	70.3% [100 µM]	73.5% [100 µM]	46% [100 µM]	80.4% [100 µM]	59.7% [100 µM]	69.8% [100 µM]	88.5% [100 µM]	65.2% [100 µM]	54.9% [100 µM]	75.4% [100 µM]	41.8% [100 µM]	71.8% [100 µM]
C[C@H]1[C@H](C)CC[C@]2(C(=O)O)CC[C@]3(C)C(=CC[C@@H]4[C@@]5(C)C/C(=C/c6cccnc6)[C@H](O)C(C)(C)[C@@H]5CC[C@]43C)[C@H]12	-28.1% [100 µM] (active)	15.8% [100 µM]	3% [100 µM] (active)	-77% [100 µM] (active)	8.85% [100 µM] (active)	4.57% [100 µM] (active)	7.71% [100 µM] (active)	19% [100 µM]	-1.43% [100 µM] (active)	2.42% [100 µM] (active)	25.4% [100 µM]	-4.1% [100 µM] (active)	12.4% [100 µM]	-13.7% [100 µM] (active)	5.9% [100 µM] (active)	7.23% [100 µM] (active)	-39% [100 µM] (active)	4.34% [100 µM] (active)	1.11% [100 µM] (active)
CSc1cccc([N+](=O)[O-])c1	106%	103%	86.2%	95.7%	108%	102%	101%	121%	90.3%	107%	107%	96.8%	107%	101%	97.8%	101%	110%	107%	109%
